# According to the supplement of paper PMC12350171:
# Where a name gives a salt, the structure may show the parent alone.
# Tested on: S. enterica typhimurium WT
# Test: growth AUC normalised to DMSO control (median) (fraction of control); higher = less growth inhibition, active = hit call of the paper
# Settings: 20 µM;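 active = normalised median growth AUC below 0.1 of DMSO control; inactive = AUC 0.1 or higher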
# Outline: (§1)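 For normalised area under the curve, growth curves were truncated at entry into stationary phase, integrated by the trapezoidal rule and divided against vehicle wells on the same plate. The curves came from strains passaged twice overnight without oxygen and then grown in mGAM in 96-well plates at a starting OD578 of 0.01. Each well held an approved-drug library compound at 20 μM with 1% DMSO, and OD578 was read hourly for 24 h in an anaerobic incubator. Values are medians of three biological replicates.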
# 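Also: active when median AUC fell below 0.1.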
row,SMILES,growth AUC normalised to DMSO control
1,CN1CCC[C@@H]1CCO[C@](C)(c1ccccc1)c1ccc(Cl)cc1 [Clemastine fumarate],0.998 (inactive)
2,CN(C)CCOC(C)(c1ccccc1)c1ccccn1 (centres undefined) [Doxylamine succinate],0.986 (inactive)
3,CC(=O)N(O)CCCCCNC(=O)CCC(=O)N(O)CCCCCNC(=O)CCC(=O)N(O)CCCCCN [Deferoxamine mesylate],0.998 (inactive)
4,C[C@]12CCC(=O)C=C1CC[C@@H]1[C@@H]2[C@@H](O)C[C@@]2(C)[C@H]1CC[C@]2(O)C(=O)CO [Hydrocortisone],0.999 (inactive)
5,CN(C)CC/C=C1\c2ccccc2CSc2ccccc21 [Dosulepin hydrochloride],0.996 (inactive)
6,CN1CCN(CCCN2c3ccccc3Sc3ccc(S(=O)(=O)N(C)C)cc32)CC1 [Thioproperazine dimesylate],0.994 (inactive)
7,CO[C@H]1C[C@H](O[C@H]2[C@H](C)[C@@H](O[C@@H]3O[C@H](C)C[C@H](N(C)C)[C@H]3OC(C)=O)[C@@H](C)C[C@@]3(CO3)C(=O)[C@H](C)[C@@H](OC(C)=O)[C@@H](C)[C@@H](C)OC(=O)[C@@H]2C)O[C@@H](C)[C@@H]1OC(C)=O [Troleandomycin],0.988 (inactive)
8,Cc1cnc(C(=O)O)c[n+]1[O-] [Acipimox],1.01 (inactive)
9,COc1ccc(-c2cc(=O)c3c(O)cc(O[C@@H]4O[C@H](CO[C@@H]5O[C@@H](C)[C@H](O)[C@@H](O)[C@H]5O)[C@@H](O)[C@H](O)[C@H]4O)cc3o2)cc1O [Diosmin],1 (inactive)

# Tested on: S. enterica typhimurium tolC KO
# Test: as above
# Settings: 20 µM
# Outline: as §1
row,SMILES,growth AUC normalised to DMSO control
1,Cc1ccc(-c2cc(C(F)(F)F)nn2-c2ccc(S(N)(=O)=O)cc2)cc1 [Celecoxib],0.852 (inactive)
2,CCCN(CCC)C(=O)C(CCC(=O)O)NC(=O)c1ccccc1 (centres undefined) [Proglumide],0.99 (inactive)
3,Clc1ccc(C(c2ccccc2Cl)C(Cl)Cl)cc1 (centres undefined) [Mitotane],0.957 (inactive)
4,CCc1c(C)[nH]c2c1C(=O)C(CN1CCOCC1)CC2 (centres undefined) [Molindone hydrochloride],1.01 (inactive)
5,OC(CCN1CCCCC1)(c1ccccc1)C1CC2C=CC1C2 (centres undefined) [Biperiden hydrochloride],0.946 (inactive)
6,CC(COc1ccccc1)N(CCCl)Cc1ccccc1 (centres undefined) [Phenoxybenzamine hydrochloride],0.99 (inactive)
7,Nc1ccc(/N=N/c2ccccc2)c(N)n1 [Phenazopyridine hydrochloride],0.988 (inactive)
8,N=C(N)NS(=O)(=O)c1ccc(N)cc1 [Sulfaguanidine],1 (inactive)
9,COc1ccc(/C=C/C(=O)Nc2ccccc2C(=O)O)cc1OC [Tranilast],0.952 (inactive)
10,C=C1/C(=C\C=C2/CCC[C@]3(C)[C@@H]([C@H](C)/C=C/[C@@H](O)C4CC4)CC[C@@H]23)C[C@@H](O)C[C@@H]1O [Calcipotriene],0.946 (inactive)
11,C[N+](C)(CCOc1ccccc1)Cc1ccccc1.O=C([O-])c1cc2ccccc2cc1O [Bephenium hydroxynaphthoate],0.977 (inactive)
12,COc1c(N2C[C@@H]3CCCN[C@@H]3C2)c(F)cc2c(=O)c(C(=O)O)cn(C3CC3)c12 [Moxifloxacin],0.00519 (active)
13,C[N+](C)(C)CCOC(N)=O [Carbachol chloride],1.01 (inactive)
14,COCCOC(=O)C1=C(C)NC(C)=C(C(=O)OC/C=C/c2ccccc2)C1c1cccc([N+](=O)[O-])c1 (centres undefined) [Cilnidipine],1.01 (inactive)
15,CCc1cc(C(N)=S)ccn1 [Ethionamide],0.994 (inactive)
16,CCOC(=O)n1ccn(C)c1=S [Carbimazole],1.01 (inactive)
17,CN(C)CCC[C@@]1(c2ccc(F)cc2)OCc2cc(C#N)ccc21 [Escitalopram oxalate],0.982 (inactive)
18,COc1ccc2[nH]c([S+]([O-])Cc3ncc(C)c(OC)c3C)nc2n1 (centres undefined) [Tenatoprazole],0.963 (inactive)
19,CC1CCc2cc(F)cc3c(=O)c(C(=O)O)cn1c23 (centres undefined) [Flumequine],0.00721 (active)
20,CCn1cc(C(=O)O)c(=O)c2cc(F)c(N3CCNCC3)cc21 [Norfloxacin],0.0069 (active)

row,SMILES,growth AUC normalised to DMSO control
1,Nc1ccc(S(=O)(=O)c2ccc(N)cc2)cc1 [Dapsone],0.994 (inactive)
2,CC(C)(C)NCC(O)COc1cccc2c1CC(O)C(O)C2 (centres undefined) [Nadolol],1 (inactive)
3,COc1c2occc2c(OC)c2c(=O)cc(C)oc12 [Khellin],0.985 (inactive)
4,COc1cc(C(=O)NS(=O)(=O)c2ccccc2C)ccc1Cc1cn(C)c2ccc(NC(=O)OC3CCCC3)cc12 [Zafirlukast],0.962 (inactive)
5,NS(=O)(=O)c1cc2c(cc1Cl)NCNS2(=O)=O [Hydrochlorothiazide],1.02 (inactive)
6,CC(=O)O[C@H]1C[C@@H]2CC[C@@H]3[C@H](CC[C@@]4(C)[C@H]3C[C@H]([N+]3(C)CCCCC3)[C@@H]4OC(C)=O)[C@@]2(C)C[C@@H]1N1CCCCC1 [Vecuronium bromide],1 (inactive)
7,CC(=O)OCC(=O)[C@@]1(O)CC[C@H]2[C@@H]3CCC4=CC(=O)CC[C@]4(C)[C@@]3(F)[C@@H](O)C[C@@]21C [Fludrocortisone acetate],0.981 (inactive)
8,CC1(C)S[C@@H]2[C@H](NC(=O)[C@H](NC(=O)N3CCNC3=O)c3ccccc3)C(=O)N2[C@H]1C(=O)O [Azlocillin sodium salt],0.00584 (active)
9,C[C@@](Cc1ccc(O)c(O)c1)(NN)C(=O)O [Carbidopa],1.01 (inactive)
10,C[C@H]1O[C@H](O[C@H]2[C@H](O)[C@@H](O)[C@@H](O[C@@H]([C@H](O)[C@@H](O)C=O)[C@H](O)CO)O[C@@H]2CO)[C@H](O)[C@@H](O)[C@@H]1N[C@H]1C=C(CO)[C@@H](O)[C@H](O)[C@H]1O [Acarbose],1 (inactive)
11,O=C(O)CCC(=O)c1ccc(-c2ccccc2)cc1 [Fenbufen],0.993 (inactive)
12,CN1CCC[C@@H]1CCO[C@](C)(c1ccccc1)c1ccc(Cl)cc1 [Clemastine fumarate],0.925 (inactive)
13,CN(C)CCOC(C)(c1ccccc1)c1ccccn1 (centres undefined) [Doxylamine succinate],0.999 (inactive)
14,CC(=O)N(O)CCCCCNC(=O)CCC(=O)N(O)CCCCCNC(=O)CCC(=O)N(O)CCCCCN [Deferoxamine mesylate],1 (inactive)
15,C[C@]12CCC(=O)C=C1CC[C@@H]1[C@@H]2[C@@H](O)C[C@@]2(C)[C@H]1CC[C@]2(O)C(=O)CO [Hydrocortisone],0.996 (inactive)
16,CN(C)CC/C=C1\c2ccccc2CSc2ccccc21 [Dosulepin hydrochloride],0.942 (inactive)
17,CN1CCN(CCCN2c3ccccc3Sc3ccc(S(=O)(=O)N(C)C)cc32)CC1 [Thioproperazine dimesylate],0.96 (inactive)
18,CO[C@H]1C[C@H](O[C@H]2[C@H](C)[C@@H](O[C@@H]3O[C@H](C)C[C@H](N(C)C)[C@H]3OC(C)=O)[C@@H](C)C[C@@]3(CO3)C(=O)[C@H](C)[C@@H](OC(C)=O)[C@@H](C)[C@@H](C)OC(=O)[C@@H]2C)O[C@@H](C)[C@@H]1OC(C)=O [Troleandomycin],0.207 (inactive)
19,Cc1cnc(C(=O)O)c[n+]1[O-] [Acipimox],0.992 (inactive)
20,COc1ccc(-c2cc(=O)c3c(O)cc(O[C@@H]4O[C@H](CO[C@@H]5O[C@@H](C)[C@H](O)[C@@H](O)[C@H]5O)[C@@H](O)[C@H](O)[C@H]4O)cc3o2)cc1O [Diosmin],0.996 (inactive)
